Test systems include NCI-H226 lung; NCI-H322M lung; HOP-62 NSCLC; NCI-H460 lung; HOP-92 NSCLC; NCI-H522 lung; A549/ATCC NSCLC; 786-0 renal; COLO 205 colon; DU-145 prostate; K-562 leukemia; MALME-3M melanoma; MDA-MB-231 breast; RXF 393 renal; SF-268 CNS; SF-295 CNS; SF-539 CNS; UACC-257 melanoma; M14 melanoma.
Holding throughout (assay): NCI-60 one-dose screen, 48 h (100 = growth as untreated, 0 = no growth, -100 = all killed)
What all share (settings): 10 µM unless noted

Compounds without any hit were thinned out: in the full panel of roughly 83,000, 20% have a hit.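 96-well plates, one dose, 48 hours. Percent growth reported; active if below 10.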 Values without a mark were called inactive. Calls of active or inactive are those of the source.

As for `C#CCOc1cc(N(CC)CC)ccc1C(C(=O)NC(C)(C)C)N(C(=O)C1CCc2cc(F)ccc2O1)c1ccccc1Br` (centres undefined), the growth is 63.8% in the assay with NCI-H226 lung; 86.3% with NCI-H322M lung; 73.3% with HOP-62 NSCLC; 52.3% in the assay with NCI-H460 lung; 56.4% in the assay on HOP-92 NSCLC; 47.6% in the assay on NCI-H522 lung. The growth with A549/ATCC NSCLC is 54.2%; in the assay on 786-0 renal, 59.4%; with COLO 205 colon it was 46.9%; in the assay with DU-145 prostate it was 74%; in the assay on K-562 leukemia, 31.3%; in the assay on MALME-3M melanoma, 77.4%. In addition, the growth in the assay with MDA-MB-231 breast is 63%; with RXF 393 renal it was 81.6%; in the assay on SF-268 CNS it was 62.1%; with SF-295 CNS it was 62.8%; with SF-539 CNS, 72.5%; in the assay with UACC-257 melanoma, 60%. The growth with M14 melanoma was 55.5%.

On to `CC1(C)CC[C@]2(C(=O)O)CC[C@]3(C)C(=CCC4[C@@]5(C)C[C@@H](O)[C@@H]6OC(c7ccc(F)cc7)OC[C@@]6(C)C5CC[C@]43C)C2C1` (some centres undefined), for which the growth in the assay on NCI-H226 lung was 34.4%; in the assay with HOP-62 NSCLC it was 47.5%; in the assay on NCI-H460 lung, 15.7%; in the assay on HOP-92 NSCLC, 1.62% (active); in the assay with NCI-H522 lung it was 8.38% (active); in the assay on A549/ATCC NSCLC, 17%. For the same compound, the growth in the assay on 786-0 renal was 39.6%; in the assay with COLO 205 colon, -2.36% (active); in the assay on DU-145 prostate, 28.7%; in the assay with K-562 leukemia, 14.9%; with MALME-3M melanoma, 39%; with MDA-MB-231 breast, 50.6%. Further, the growth in the assay with RXF 393 renal is 42.8%; in the assay on SF-268 CNS, 41.3%; in the assay with SF-295 CNS, 32.7%; in the assay on SF-539 CNS, 50.8%; in the assay with UACC-257 melanoma, 42.3%; in the assay with M14 melanoma, 40.4%.

Consider `O=C(CSc1nc2ccccc2c(=O)[nH]1)NCCN1CCCCC1`, for which the growth in the assay with NCI-H226 lung is 95.7%; in the assay with HOP-62 NSCLC, 106%; in the assay on NCI-H460 lung it was 104%; in the assay with HOP-92 NSCLC, 101%; with NCI-H522 lung it was 90.6%; in the assay on A549/ATCC NSCLC it was 100%. The growth in the assay with 786-0 renal was 102%; with COLO 205 colon it was 99%; in the assay with DU-145 prostate, 106%; in the assay on K-562 leukemia, 98.9%; in the assay on MALME-3M melanoma it was 97.3%; in the assay with MDA-MB-231 breast it was 100%. For the same compound, the growth is 115% in the assay on RXF 393 renal; 92.9% with SF-268 CNS; 103% in the assay on SF-295 CNS; 91% with SF-539 CNS; 97.3% in the assay on UACC-257 melanoma; 94.4% in the assay on M14 melanoma.

In the case of `Cc1ccc(-c2nc(C#N)c(S(=O)(=O)N3CCN(S(=O)(=O)c4ccccc4)CC3)o2)cc1`, the growth with NCI-H226 lung was 69.2%; in the assay with NCI-H322M lung, 77.9%; in the assay on HOP-62 NSCLC, 87.7%; in the assay with NCI-H460 lung it was 32.6%; with HOP-92 NSCLC, -20.4% (active); in the assay on NCI-H522 lung it was -87.8% (active). In addition, the growth in the assay on A549/ATCC NSCLC was 57.9%; in the assay with 786-0 renal, -87.1% (active); in the assay with COLO 205 colon, -62.1% (active); with DU-145 prostate, 28.8%; in the assay with K-562 leukemia, -28.1% (active); in the assay with MALME-3M melanoma, -77.4% (active). Also, the growth in the assay on MDA-MB-231 breast is 31.4%; in the assay with RXF 393 renal, -89.2% (active); with SF-268 CNS it was 56.5%; in the assay on SF-295 CNS, 149%; in the assay with SF-539 CNS it was -43.4% (active); in the assay on UACC-257 melanoma it was 44.7%. The growth in the assay with M14 melanoma is -21.3% (active).

For the compound `Cc1cccc(NC(=O)CN2CCN(c3ncnc4c3cnn4-c3ccccc3)CC2)c1`, the growth was 84.8% in the assay with NCI-H226 lung; 91.3% in the assay on NCI-H322M lung; 96.2% with HOP-62 NSCLC; 98.2% with HOP-92 NSCLC; -39.6% (active) in the assay on NCI-H522 lung; 97% with A549/ATCC NSCLC. The growth in the assay on 786-0 renal was 98.1%; in the assay on COLO 205 colon, 109%; in the assay with DU-145 prostate it was 96.7%; in the assay with K-562 leukemia, 67.5%; with MALME-3M melanoma, 99.4%; in the assay on MDA-MB-231 breast it was 87.4%. The growth with RXF 393 renal was 90%; in the assay on SF-268 CNS it was 88.4%; in the assay with SF-295 CNS, 117%; in the assay with SF-539 CNS, 102%; in the assay on UACC-257 melanoma, 102%; in the assay with M14 melanoma, 94.4%.

In the case of `COc1ccc2[nH]cc(-c3nnc(N)nc3-c3cn(C)c4ncc(Br)cc34)c2c1`, the growth was 91.7% in the assay with NCI-H226 lung; 77.9% in the assay on NCI-H322M lung; 70.2% in the assay with HOP-62 NSCLC; 83.1% with NCI-H460 lung; 6.98% (active) in the assay with HOP-92 NSCLC; 50.3% with NCI-H522 lung. Moreover, the growth in the assay on A549/ATCC NSCLC was 84.3%; in the assay on 786-0 renal, 52.5%; with COLO 205 colon, 102%; in the assay with DU-145 prostate it was 93%; in the assay with K-562 leukemia it was 52.5%; with MALME-3M melanoma, 121%. For the same compound, the growth with MDA-MB-231 breast was 45.8%; in the assay on RXF 393 renal, 27.1%; in the assay with SF-268 CNS, 81.4%; in the assay on SF-295 CNS it was 83.1%; with SF-539 CNS, 66.5%; in the assay with UACC-257 melanoma it was 106%. The growth with M14 melanoma is 105%.

As for `COc1ccc2c(c1)c(-c1cc(N)n3nc(-c4cn(C)c5ccccc45)cc3n1)cn2C`, the growth was -44% (active) with NCI-H226 lung; -42.2% (active) in the assay with NCI-H322M lung; -59.6% (active) with HOP-62 NSCLC; -44.5% (active) in the assay with NCI-H460 lung; -75.2% (active) in the assay with HOP-92 NSCLC; -64.4% (active) with NCI-H522 lung. In addition, the growth in the assay on A549/ATCC NSCLC is -44.6% (active); in the assay with 786-0 renal it was -88.3% (active); with COLO 205 colon, -83% (active); in the assay with DU-145 prostate it was -58% (active); in the assay on K-562 leukemia, 2.2% (active); in the assay with MALME-3M melanoma it was -76.5% (active). The growth in the assay on MDA-MB-231 breast is -53.8% (active); in the assay with RXF 393 renal, -82.2% (active); with SF-268 CNS, -56.5% (active); in the assay on SF-295 CNS, -73.3% (active); in the assay with SF-539 CNS, -87.6% (active); with UACC-257 melanoma, -67.8% (active). In addition, in the assay with M14 melanoma, the growth is -83% (active).

Consider `Cn1cc(-c2cc3nc(-c4c[nH]c5ccc(Br)cc45)cc(N)n3n2)c2ccccc21`, for which the growth in the assay with NCI-H226 lung is -35% (active); with NCI-H322M lung it was -48.8% (active); with HOP-62 NSCLC it was -74.4% (active); in the assay with NCI-H460 lung, -52.9% (active); in the assay on HOP-92 NSCLC it was -73.6% (active); in the assay with NCI-H522 lung it was -68.9% (active). Also, the growth in the assay with A549/ATCC NSCLC was -71.7% (active); in the assay with 786-0 renal, -89.6% (active); with COLO 205 colon, -83.5% (active); in the assay with DU-145 prostate it was -85.7% (active); in the assay with K-562 leukemia, 0.783% (active); in the assay on MALME-3M melanoma, -73.4% (active). The growth in the assay on MDA-MB-231 breast is -63.2% (active); in the assay with RXF 393 renal, -89.4% (active); in the assay with SF-268 CNS, -32.7% (active); with SF-295 CNS it was -81.8% (active); in the assay on SF-539 CNS, -89.7% (active); with UACC-257 melanoma, -84.6% (active). Also, the growth with M14 melanoma was -85.5% (active).
